In PubChem BioAssay (NCATS) one finds Potency data, which are given here for 21 molecules.

Experiment in all cases: qHTS profiling for inhibitors of Plasmodium falciparum proliferation (AID 504749); further: nearly all actives have a fitted effect of over 60% in size
Common to all, as to details: P. falciparum in erythrocytes, SYBR Green DNA, 72 h; series mostly up to 28.7 µM
On the technique in general: qHTS replaces the single test concentration by a dilution series.

For one experiment, the system named is CP203. In a few lines:
(§1)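 Each compound contacts P. falciparum-infected red blood cells for 72 h at 37 C; lysis buffer (Tris, EDTA, saponin, Triton X, SYBR Green I) is added and fluorescence measured next morning; values normalized to controls.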

For the next experiment, the system named is CP211. In a few lines: as §1
For a further experiment, the system named is CP215. The gist of the method:
as §1

In the next experiment the test system is CP217. The gist of the method: as §1
Another experiment deals with CP237. The gist of the method: as §1
In the next experiment the test system is CP238. The gist of the method: as §1
In the next experiment the test system is CP247. The gist of the method:
as §1

In a further experiment the test system is CP250. In a few lines: as §1
The subject of the next experiment is CP252. The gist of the method:
as §1

For a further experiment, the system named is CP256. In a few lines: as §1

Inconclusive results are not listed. Calls of active or inactive are those of the source. The call rests on the fitted dose curve; in most records, active means well fitted inhibition curve with a large enough effect; inconclusive means small, poorly fitted or top-dose-only effect; inactive means flat fitted curve, though single readings scatter. Peptide text beside a SMILES is read from it.
Potency means the concentration at half of the fitted maximal effect.

With `Cc1ccc(C)c(OCCCC(C)(C)C(=O)O)c1`, the Potency result with CP203, with CP211, with CP215, in the experiment with CP217, in the experiment on CP237 and in the experiment with CP238 was “inactive” throughout. Moreover, the Potency entry with CP247, in the experiment with CP250, in the experiment with CP252 and with CP256 was “inactive” throughout.

For the molecule `COC(=O)[C@H](Cc1ccccc1)NC(=O)[C@@H](N)CC(=O)O` (H-Asp-Phe-OMe), the Potency result with CP203, with CP211, in the experiment on CP215, in the experiment with CP217, with CP237 and with CP238 was “inactive” in each case. Also, the Potency result in the experiment with CP247, with CP250, in the experiment on CP252 and in the experiment with CP256 was “inactive” each time.

`CCCCc1ccc2nc(NC(=O)OC)[nH]c2c1`: the Potency entry in the experiment with CP203, in the experiment with CP211, in the experiment on CP215, in the experiment on CP217, in the experiment on CP237 and in the experiment on CP238 was “inactive” each time. The Potency entry in the experiment on CP247, in the experiment on CP250, in the experiment with CP252 and in the experiment with CP256 was “inactive” in each case.

For `COc1cc2c(cc1OC)C1CC(=O)C(CC(C)C)CN1CC2` (stereo not drawn), the Potency entry with CP203, with CP211, in the experiment on CP215, in the experiment with CP217, in the experiment with CP237 and with CP238 was “inactive” each time. The Potency result in the experiment with CP247, in the experiment on CP250, with CP252 and in the experiment on CP256 was “inactive” each time.

For the molecule `O=C(NCCO[N+](=O)[O-])c1cccnc1`, the Potency entry with CP203, in the experiment with CP211, in the experiment on CP215, in the experiment with CP217, in the experiment on CP237 and with CP238 was “inactive” each time. The Potency result in the experiment on CP247, in the experiment with CP250, in the experiment on CP252 and with CP256 was “inactive” throughout.

For the molecule `CN(C)CCc1c[nH]c2ccc(Cn3cncn3)cc12`, the Potency result in the experiment with CP203, in the experiment with CP211, with CP215, with CP217, with CP237 and in the experiment on CP238 was “inactive” in each case. The Potency entry in the experiment with CP247, in the experiment with CP252 and in the experiment on CP256 was “inactive” throughout.

As to `N[C@@H](Cc1cc(I)c(Oc2cc(I)c(O)c(I)c2)c(I)c1)C(=O)O`, the Potency entry in the experiment on CP203, in the experiment on CP211, in the experiment with CP215, in the experiment with CP217, in the experiment on CP237 and in the experiment with CP238 was “inactive” in each case. In addition, the Potency entry in the experiment on CP247, in the experiment with CP250, in the experiment on CP252 and with CP256 was “inactive” in each case.

Consider `Cc1cc(=O)c2c(O)c3c(O)cc(=O)c4c3c3c(cc(O)c1c23)C(C)(C)C=4O`, for which the Potency in the experiment on CP203 was 1900 nM (active); with CP215, 2390 nM (active); in the experiment with CP217, 891 nM (active); in the experiment on CP237, 1410 nM (active); in the experiment with CP238, 1000 nM (active); in the experiment with CP247, 1780 nM (active). Also, the values for the Potency in the experiment on CP250, in the experiment on CP252 and with CP256 were 1410 nM (active), 1260 nM (active) and 1580 nM (active), respectively.

For the molecule `O=C(O)c1cccc(-c2noc(-c3ccccc3F)n2)c1`, the Potency entry in the experiment with CP203, with CP211, in the experiment with CP215, with CP217, in the experiment on CP237 and in the experiment on CP238 was “inactive” throughout. Also, the Potency result in the experiment with CP247, in the experiment on CP250, with CP252 and in the experiment on CP256 was “inactive” in each case.

For the molecule `CCN(CC)CCOc1ccc(Cc2ccccc2)cc1`, the Potency entry in the experiment with CP203, in the experiment on CP211, with CP215, with CP217, in the experiment on CP237 and in the experiment on CP238 was “inactive” throughout. Besides, the Potency result with CP250, in the experiment with CP252 and in the experiment on CP256 was “inactive” in each case.

Turning to `COc1ccc(C2(C#N)CCC(C(=O)O)CC2)cc1OC1CCCC1` (stereo not drawn), the Potency entry in the experiment on CP203, in the experiment on CP211, in the experiment on CP215, in the experiment with CP217, in the experiment on CP237 and in the experiment on CP238 was “inactive” throughout. For the same molecule, the Potency result with CP247, in the experiment on CP250, in the experiment with CP252 and in the experiment on CP256 was “inactive” throughout.

On to `COC(=O)C1=C(C)NC(C)=C(C(=O)OCCCN2CCC(c3ccccc3)(c3ccccc3)CC2)C1c1cccc([N+](=O)[O-])c1` (stereo not drawn), for which the Potency was 9530 nM (active) in the experiment on CP203; 6010 nM (active) in the experiment on CP211; 6750 nM (active) in the experiment on CP215; 3550 nM (active) in the experiment on CP217; 2820 nM (active) in the experiment on CP237; 8910 nM (active) in the experiment with CP238. Further, the Potency in the experiment on CP247 is 6310 nM (active); with CP250, 7080 nM (active); in the experiment with CP252, 5010 nM (active); in the experiment on CP256 it was 7080 nM (active).

Regarding `Cc1cc(=O)oc2cc(O)ccc12`, the Potency entry in the experiment on CP203, in the experiment with CP211, in the experiment with CP215 and in the experiment on CP237 was “inactive” in each case.

`Nc1ccc(S(N)(=O)=O)cc1`: the Potency entry with CP203, in the experiment with CP211, with CP215, in the experiment on CP217, with CP237 and with CP238 was “inactive” in each case. Also, the Potency result in the experiment with CP247, in the experiment on CP250, with CP252 and in the experiment on CP256 was “inactive” throughout.

In the case of `CCOC(=O)c1c(C)n(C)c2ccc(O)cc12`, the Potency result with CP203, in the experiment on CP215, in the experiment with CP217, in the experiment on CP237, with CP238 and in the experiment on CP247 was “inactive” each time. In addition, the Potency entry in the experiment with CP250, in the experiment with CP252 and in the experiment with CP256 was “inactive” in each case.

Take `CN1C(C(=O)Nc2ccccn2)=C(O)c2sccc2S1(=O)=O`: the Potency entry in the experiment on CP203, in the experiment with CP211, in the experiment with CP215, in the experiment on CP217, with CP237 and in the experiment on CP238 was “inactive” throughout. Further, the Potency entry in the experiment with CP247, with CP250, in the experiment with CP252 and in the experiment with CP256 was “inactive” in each case.

Consider `CCOc1cc(CC(=O)N[C@@H](CC(C)C)c2ccccc2N2CCCCC2)ccc1C(=O)O`, for which the Potency result in the experiment on CP203, with CP211, with CP215, in the experiment on CP217, in the experiment with CP237 and in the experiment with CP238 was “inactive” each time. Moreover, the Potency entry with CP247, in the experiment with CP250, with CP252 and in the experiment on CP256 was “inactive” each time.

With `CCCc1cc(=O)[nH]c(=S)[nH]1`, the Potency entry in the experiment with CP203, in the experiment on CP211, with CP215, in the experiment on CP217, in the experiment on CP237 and in the experiment on CP238 was “inactive” each time. Moreover, the Potency entry with CP247, in the experiment on CP250, in the experiment with CP252 and with CP256 was “inactive” each time.

On to `c1ccc2[nH]c(-c3cscn3)nc2c1`, for which the Potency result in the experiment with CP203, in the experiment on CP211, in the experiment with CP215, in the experiment with CP217, in the experiment with CP237 and with CP238 was “inactive” each time. The Potency result in the experiment on CP252 and in the experiment with CP256 was “inactive” each time.

In the case of `COc1cc(OC)c(C(=O)CCCN2CCCC2)c(OC)c1`, the Potency result in the experiment on CP203, with CP211, in the experiment on CP215, with CP217, in the experiment on CP237 and in the experiment on CP238 was “inactive” in each case. Moreover, the Potency result in the experiment with CP247, in the experiment with CP250, in the experiment with CP252 and in the experiment on CP256 was “inactive” in each case.

Regarding `Cc1cc2c(s1)Nc1ccccc1N=C2N1CCN(C)CC1`, the Potency result in the experiment on CP203, with CP211, with CP215, with CP217, in the experiment with CP237 and in the experiment with CP238 was “inactive” each time. Also, the Potency result with CP247, in the experiment with CP250, in the experiment on CP252 and with CP256 was “inactive” each time.
